PubChem BioAssay (Tox21)
Values joined by “and” are separate entries in the source; they are usually repeats but may differ in a detail not shown here. Identical values can stand only once. Results filed as inconclusive are left out. Active and inactive are the calls of the source. The call rests on the fitted dose curve; in most records, active means well fitted curve in the direction sought with a large enough effect in the repeat runs; inconclusive means weak or mixed curves; inactive means no such curve, though single readings can be large; an effect the other way counts as inactive or inconclusive.

Experiments:
[1] = A CellTox Green Cytotoxicity Assay to monitor cytotoxicity in HEK293 cells - 40 hour (AID 1224871); further: nearly all actives have a fitted effect of over 45% in size
Procedure, shortened: (§1)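 HEK293 cells premixed with CellTox Green dye were seeded at 600 cells/well and left 5 h at 37 C/5% CO2 before pin transfer of 23 nL compound in DMSO. Fluorescence from dye bound to dead-cell DNA was read during 40 h treatment.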

[2] = qHTS RealTime-Glo MT Cell Viability Assay in HEK293 cells - 16 hour (AID 1224872); further: top concentration of the series differs between compounds; nearly all actives have a fitted effect of over 50% in size
Procedure, shortened: (§2)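 Quantitative high-throughput screen of the Tox21 10K library in HEK293: cells and RealTime-Glo reagents plated together, compound added at 5 h, luminescence monitored through 40 h at 37 C.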

[3] = qHTS RealTime-Glo MT Cell Viability Assay in HepG2 cells - 8 hour (AID 1224873); further: nearly all actives have a fitted effect of over 55% in size
Procedure, shortened: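 Real-time viability: cells seeded at 600 per well together with NanoLuc and cell-permeant prosubstrate, compounds added after 5 h incubation. Luminescence tracked at 0, 8, 16, 24, 32 and 40 h of exposure.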

[4] = qHTS RealTime-Glo MT Cell Viability Assay in HEK293 cells - 40 hour (AID 1224874); conditions: RealTime-Glo luminescence; max response: stronger effect = lower value; further: nearly all actives have a fitted effect of over 50% in size
Procedure, shortened: (§3)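 HEK293 cells mixed with RealTime-Glo reagents (NanoLuc plus cell-permeant prosubstrate) at 600 cells/well, preincubated 5 h at 37 C/5% CO2, then given 23 nL compound in DMSO. Nonlytic luminescence from viable cells was read at 0, 8, 16, 24, 32 and 40 h.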

[5] = A CellTox Green Cytotoxicity Assay to monitor cytotoxicity in HEK293 cells - 24 hour (AID 1224875); further: series mostly up to about 77 µM; nearly all actives have a fitted effect of over 45% in size
Procedure, shortened: as §1

[6] = A CellTox Green Cytotoxicity Assay to monitor cytotoxicity in HepG2 cells - 16 hour (AID 1224876); further: nearly all actives have a fitted effect of over 45% in size
Procedure, shortened: (§4)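 HepG2 cells were seeded together with the CellTox Green dye at 600 cells/well, left 5 h at 37 C/5% CO2, then given compounds in DMSO. Fluorescence from dye bound to dead-cell DNA was read repeatedly over 40 h of treatment at 37 C.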

[7] = qHTS RealTime-Glo MT Cell Viability Assay in HepG2 cells - 32 hour (AID 1224877); further: nearly all actives have a fitted effect of over 55% in size
Procedure, shortened: (§5)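 Compound treatment began 5 h after plating HepG2 cells (600/well) with NanoLuc luciferase and prosubstrate. Plates stayed at 37 C for 40 h; luminescence was captured at six time points, 0 h through 40 h.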

[8] = A CellTox Green Cytotoxicity Assay to monitor cytotoxicity in HepG2 cells - 24 hour (AID 1224878); further: nearly all actives have a fitted effect of over 45% in size
Procedure, shortened: as §4

[9] = A CellTox Green Cytotoxicity Assay to monitor cytotoxicity in HepG2 cells - 40 hour (AID 1224879); further: nearly all actives have a fitted effect of over 40% in size
Procedure, shortened: as §4

[10] = qHTS RealTime-Glo MT Cell Viability Assay in HEK293 cells - 0 hour (AID 1224880)
Procedure, shortened: as §3

[11] = A CellTox Green Cytotoxicity Assay to monitor cytotoxicity in HEK293 cells - 32 hour (AID 1224881); further: nearly all actives have a fitted effect of over 40% in size
Procedure, shortened: as §1

[12] = A CellTox Green Cytotoxicity Assay to monitor cytotoxicity in HepG2 cells - 0 hour (AID 1224882); further: nearly all actives have a fitted effect of over 35% in size
Procedure, shortened: as §4

[13] = A CellTox Green Cytotoxicity Assay to monitor cytotoxicity in HepG2 cells - 32 hour (AID 1224883); further: nearly all actives have a fitted effect of over 50% in size
Procedure, shortened: as §4

[14] = A CellTox Green Cytotoxicity Assay to monitor cytotoxicity in HEK293 cells - 8 hour (AID 1224884); further: nearly all actives have a fitted effect of over 35% in size
Procedure, shortened: as §1

[15] = qHTS RealTime-Glo MT Cell Viability Assay in HepG2 cells - 16 hour (AID 1224885); further: nearly all actives have a fitted effect of over 50% in size
Procedure, shortened: as §5

[16] = qHTS RealTime-Glo MT Cell Viability Assay in HEK293 cells - 24 hour (AID 1224886)
Procedure, shortened: as §2

[17] = qHTS RealTime-Glo MT Cell Viability Assay in HepG2 cells - 0 hour (AID 1224889); further: nearly all actives have a fitted effect of over 50% in size
Procedure, shortened: as §5

[18] = A CellTox Green Cytotoxicity Assay to monitor cytotoxicity in HepG2 cells - 8 hour (AID 1224890); further: nearly all actives have a fitted effect of over 45% in size
Procedure, shortened: as §4

[19] = qHTS RealTime-Glo MT Cell Viability Assay in HEK293 cells - 8 hour (AID 1224887)
Procedure, shortened: as §3

[20] = A CellTox Green Cytotoxicity Assay to monitor cytotoxicity in HEK293 cells - 16 hour (AID 1224888); further: nearly all actives have a fitted effect of over 35% in size
Procedure, shortened: as §1
On the % scale 0 is the no-effect control and ±100 the full control effect.

Cn1c(CCCC(=O)O)nc2cc(N(CCCl)CCCl)ccc21
inactive: Potency [1] | Potency [2] | outcome [3] | max response [4] 1.4% | Potency [5] | Potency [6] | Potency [7] | Potency [8] | Potency [9] | outcome [10] | Potency [11] | outcome [12] | Potency [13] | Potency [14] | Potency [15] | Potency [16] | outcome [17] | Potency [18]

C=CC1(C)OC(=O)N(c2cc(Cl)cc(Cl)c2)C1=O (stereo not drawn)
inactive: Potency [1] | Potency [2] | outcome [3] | max response [4] -8.21% and -20% | Potency [5] | Potency [6] | Potency [7] | Potency [8] | Potency [9] | Potency [11] | outcome [12] | Potency [13] | Potency [14] | Potency [15] | Potency [16] | Potency [19] | Potency [20] | outcome [17] | Potency [18]

CCCC(C)C1(CC)C(=O)N=C(S)NC1=O (stereo not drawn)
inactive: Potency [1] | Potency [2] | outcome [3] | max response [4] 1.79% | Potency [5] | Potency [6] | Potency [7] | Potency [8] | Potency [9] | outcome [10] | Potency [11] | outcome [12] | Potency [13] | Potency [14] | Potency [15] | Potency [16] | Potency [20] | outcome [17] | Potency [18]

C=CC(=O)OCCN(C)C
inactive: Potency [1] | Potency [2] | outcome [3] | max response [4] 14.5% | Potency [5] | Potency [6] | Potency [7] | Potency [8] | Potency [9] | Potency [11] | outcome [12] | Potency [13] | Potency [14] | Potency [15] | Potency [16] | Potency [19] | Potency [20] | outcome [17] | Potency [18]

CN=CNc1ccc(C)cc1C
inactive: Potency [1] | Potency [2] | outcome [3] | max response [4] 5.53% | Potency [5] | Potency [6] | Potency [7] | Potency [8] | Potency [9] | outcome [10] | Potency [11] | outcome [12] | Potency [13] | Potency [15] | Potency [16] | Potency [19] | Potency [20] | outcome [17] | Potency [18]

COC(=O)c1ccccc1CS(=O)(=O)NC(=O)Nc1nc(OC)cc(OC)n1
inactive: Potency [1] | Potency [2] | outcome [3] | max response [4] 1.53% | Potency [5] | Potency [6] | Potency [7] | Potency [8] | Potency [9] | outcome [10] | Potency [11] | outcome [12] | Potency [13] | Potency [14] | Potency [16] | Potency [19] | Potency [20] | outcome [17] | Potency [18]

O=C(NC(O)C(Cl)(Cl)Cl)NC(O)C(Cl)(Cl)Cl (stereo not drawn)
inactive: Potency [1] | Potency [2] | outcome [3] | max response [4] 0.623% | Potency [5] | Potency [6] | Potency [7] | Potency [8] | Potency [9] | outcome [10] | Potency [11] | outcome [12] | Potency [13] | Potency [14] | Potency [16] | Potency [19] | Potency [20] | outcome [17] | Potency [18]

CCOP(=O)(CN(CCO)CCO)OCC
inactive: Potency [1] | Potency [2] | outcome [3] | max response [4] 1.2% | Potency [5] | Potency [6] | Potency [7] | Potency [8] | Potency [9] | outcome [10] | Potency [11] | outcome [12] | Potency [13] | Potency [14] | Potency [15] | Potency [16] | Potency [19] | outcome [17] | Potency [18]

CCOC(=O)CC(SP(=S)(OC)OC)C(=O)OCC (stereo not drawn)
inactive: Potency [1] | Potency [2] | outcome [3] | max response [4] 11.4% | Potency [5] | Potency [6] | Potency [7] | Potency [8] | Potency [9] | outcome [10] | Potency [11] | outcome [12] | Potency [13] | Potency [14] | Potency [16] | Potency [20] | outcome [17] | Potency [18]

BrCC1CO1 (stereo not drawn)
inactive: Potency [1] | Potency [2] | outcome [3] | max response [4] 5.87% | Potency [5] | Potency [6] | Potency [7] | Potency [8] | Potency [9] | outcome [10] | Potency [11] | outcome [12] | Potency [13] | Potency [14] | Potency [15] | Potency [16] | outcome [17] | Potency [18]

CC(C)(C)C(=O)Cl
inactive: Potency [1] | Potency [2] | outcome [3] | max response [4] -0.811% | Potency [5] | Potency [6] | Potency [7] | Potency [8] | Potency [9] | outcome [10] | Potency [11] | outcome [12] | Potency [13] | Potency [16] | Potency [19] | Potency [20] | outcome [17] | Potency [18]

CCCCCCCCBr
inactive: Potency [1] | Potency [2] | outcome [3] | max response [4] 2.41% | Potency [5] | Potency [6] | Potency [7] | Potency [8] | Potency [9] | Potency [11] | outcome [12] | Potency [13] | Potency [14] | Potency [15] | Potency [16] | Potency [19] | Potency [20] | outcome [17] | Potency [18]

O=C(NC(=O)c1c(F)cccc1F)Nc1cc(Cl)c(F)c(Cl)c1F
inactive: Potency [1] | Potency [2] | outcome [3] | max response [4] -0.171% | Potency [5] | Potency [6] | Potency [7] | Potency [8] | Potency [9] | outcome [10] | Potency [11] | outcome [12] | Potency [13] | Potency [14] | Potency [15] | Potency [16] | Potency [19] | Potency [18]

O=C(O)CBr
inactive: Potency [1] | Potency [2] | outcome [3] | max response [4] -0.861% | Potency [5] | Potency [6] | Potency [7] | Potency [8] | Potency [9] | outcome [10] | Potency [11] | outcome [12] | Potency [13] | Potency [14] | Potency [15] | Potency [16] | Potency [20] | outcome [17] | Potency [18]

[O-][Br+2]([O-])O
inactive: Potency [1] | Potency [2] | outcome [3] | max response [4] 3% | Potency [5] | Potency [6] | Potency [7] | Potency [8] | Potency [9] | Potency [11] | outcome [12] | Potency [13] | Potency [14] | Potency [16] | Potency [20] | outcome [17] | Potency [18]
